Several values for one entry are separate records, joined by “and”; a condition that tells them apart may be missing. Equal values may be shown once. Inconclusive results are not listed. Activity calls are given as the source filed them. Unless noted, calls follow the shape of the dose curve; as a rule, active = well fitted curve in the direction sought with a large enough effect; inconclusive = small, poorly fitted or top-dose-only effect, or another doubt; inactive = no such curve, though single readings can be large; an effect the other way counts as inactive or inconclusive.
Legend:
[1] = Cell Viability - BJ (AID 421; calls by dose curve;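 also: potency is read from the fitted curve at half-maximal effect; cells exposed to compound for 40 hours at 37 °C before readout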); conditions: BJ fibroblast viability, qHTS
In short: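 Cytotoxicity as drop in intracellular ATP (CellTiter-Glo, 20 min RT) after 40 hr compound exposure of BJ fibroblasts at 37 °C. Titrations scaled between DMSO and 100 uM tamoxifen, Hill-fitted for AC50.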

[2] = Cell Viability - Mesenchymal (AID 546); conditions: mesenchymal cells viability, qHTS; series mostly up to 91.7 µM;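 also: cells exposed to compound for 40 hours before reading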
In short: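 Human kidney mesenchymal cells from normal renal glomeruli, 1000 cells/well, rested 5 hr at 37 °C, then treated 40 hr at 37 °C in complete medium. Cellular ATP read by CellTiter-Glo luminescence; AC50 from Hill-equation fits.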

[3] = Cellular Toxicity (caspase-3) HepG2 (AID 654); conditions: HepG2 caspase-3 activation, luminescence, 0% = DMSO only, 100% = tamoxifen; series mostly up to 92.2 µM;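 also: cells exposed to compound for 16 hours before reading; 0% = DMSO alone and 100% = caspase signal from 100 µM tamoxifen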
In short: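 Cells plated 5 hr at 37 °C, compound added, incubated 16 hr at 37 °C. Caspase-Glo 3/7 reagent followed, 20 min at room temperature, then luminescence read. Activation scored as signal increase; AC50 from Hill fit.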

[4] = Cellular Toxicity (caspase-3) HUV-EC-C (AID 656); conditions: HUV-EC-C cells, caspase-3 activation (apoptosis), vehicle = 0, 100 µM tamoxifen = 100%; series mostly up to 92.2 µM
In short: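 Luminescent caspase-3/7 activation (aminoluciferin substrate cleavage) in HUV-EC-C cells after 16 hr compound exposure, 37°C. Signal normalized to DMSO basal and 100 uM tamoxifen as 100%; AC50 from concentration-response fitted with the Hill equation.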

[5] = Cellular Toxicity (caspase-3) BJ (AID 658); conditions: BJ fibroblasts, luminescence, normalized: DMSO 0%, staurosporine 100%; series mostly up to 91.7 µM;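 also: cells exposed to compound for 16 hours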
In short: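 BJ human foreskin fibroblasts, 1000 cells/well, treated 16 hours at 37 °C in complete medium; caspase 3/7 activity by Caspase-Glo luminescence after 1 hr at room temperature. Normalized to DMSO and 10 uM staurosporine; AC50 from Hill fits.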

[6] = Cellular Toxicity (caspase-3) MRC-5 (AID 659); conditions: MRC-5 cells, luminescence, normalized: DMSO 0%, 10 µM staurosporine 100%; series mostly up to 91.7 µM
In short: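 MRC-5 human normal lung fibroblasts, 1500 cells/well, treated 16 h at 37 °C in complete medium. Caspase 3/7 measured by Caspase-Glo luminescence after 1 h at room temperature. Normalized to DMSO and 10 uM staurosporine; AC50 from Hill fit.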

[7] = Cellular Toxicity (caspase-3) SK-N-SH (AID 661); conditions: SK-N-SH caspase-3 activation, qHTS; series mostly up to 91.7 µM;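 also: cells exposed to compound for 16 hours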
In short: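 Human neuroblastoma SK-N-SH, 1500 cells/well, 5 hr pre-incubation, then compound 16 hr, 37 °C. Caspase-Glo 3/7 reagent, 1 hr RT, luminescence. Norm. to DMSO/10 uM staurosporine; Hill-fit AC50.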

[8] = Cellular Toxicity (caspase-3) Hek293 (AID 664); conditions: HEK293 caspase-3 activation, DMSO = 0%, 100 µM tamoxifen = 100%; at 92.2 µM (top of the series);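 also: cells exposed to compound for 16 h at 37 °C before readout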
In short: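 Cells plated, 5 hr at 37 °C; compounds added; 16 hr at 37 °C; Caspase-Glo 3/7 reagent, 20 min RT; luminescence read. Activation expressed relative to DMSO and 100 uM tamoxifen, AC50 by Hill model.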

[9] = MultiTox-Fluor Cytotoxicity Assay - LYMP1-001 - Dead Cells (AID 946); conditions: LYMP1-001 lymphoblastoid cells, dead-cell protease fluorescence; series mostly up to 92.2 µM
In short: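 Cytotoxicity as increased dead-cell protease fluorescence (bis-AAF-R110, 485/520 nm), read 60 min after MultiTox-Fluor reagent. Human lymphoblastoid line exposed 16 h; Hill-fitted AC50, with DMSO as 0% and 15 uM tetraoctylammonium bromide as 100%.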

[10] = Cell Viability - LYMP1-002 - Assay at 16 hr (AID 948); conditions: LYMP1-002 lymphoblastoid cell viability; series mostly up to 92.2 µM;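 also: 0% = DMSO alone and full effect = 92 µM tetraoctylammonium bromide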
In short: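 LYMP1-002 human lymphoblastoid cells, 2500/well; 5 hr 37 C; cpd 16 hr 37 C; CellTiter-Glo 30 min RT; luminescence (ATP). Concentration-response, Hill-fit AC50. Pos ctrl tetraoctylammonium bromide.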

[11] = MultiTox-Fluor Cytotoxicity Assay - LYMP1-002 - Live Cells (AID 955); conditions: LYMP1-002 lymphoblastoid live-cell protease fluorescence viability; series mostly up to 46.1 µM;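 also: cells exposed to compound for 16 hours; % is scaled to controls: 0 for no effect and ±100 for the full control effect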
In short: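 Read-out is live-cell protease activity (cell-permeant GF-AFC substrate, fluorescence Ex/Em=405/510), where a decrease indicates acute toxicity. Human lymphoblastoid cells were treated 16 hours at 37 C in a concentration series, and AC50 values came from standard Hill modelling.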

[12] = MultiTox-Fluor Cytotoxicity Assay - LYMP1-003 - Dead Cells (AID 961); conditions: LYMP1-003 lymphoblastoid cells, dead-cell protease fluorescence; series mostly up to 92.2 µM; also: nearly all actives have a fitted effect of over 70% in size
In short: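 Dead-cell protease release, detected as bis-AAF-R110 fluorescence at 485/520 nm, was measured in LYMP1-003 cells after 16 h compound treatment at 37 C. AC50 values came from Hill-modeled qHTS curves normalized to DMSO (0%) and 15 uM tetraoctylammonium bromide (100%).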

[13] = MultiTox-Fluor Cytotoxicity Assay - LYMP1-003 - Live Cells (AID 962); conditions: LYMP1-003 lymphoblastoid cells, MultiTox-Fluor live-cell protease fluorescence; series mostly up to 92.2 µM;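 also: cells exposed to compound for 16 hours at 37 °C; 0% = DMSO only and full loss = 92 µM tetraoctylammonium bromide; cytotoxic hits lower the live-cell protease signal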
In short: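 qHTS, 1536-well; 2500 cells/well LYMP1-003; 5 hr 37 C settle; cpd 16 hr 37 C; MultiTox-Fluor reagent 60 min RT; live-cell protease fluor. 405/510; Hill-fit AC50; tetraoctylammonium bromide pos. ctrl.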

[14] = Cell Viability - LYMP1-003 - Assay at 24 hr (AID 963); conditions: LYMP1-003 lymphoblastoid cell viability; series mostly up to 92.2 µM;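 also: plate controls were DMSO only for no effect and tetraoctylammonium bromide positive control for full effect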
In short: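 Cells seeded at 2500/well, 5 hr at 37 C; compounds added; 24 hr at 37 C; CellTiter-Glo added, 30 min room temperature; luminescence read. Decrease in ATP taken as cytotoxicity, AC50 from Hill modelling.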

[15] = Cell Viability - LYMP2-003 (AID 965); conditions: LYMP2-003 lymphoblastoid cell viability; series mostly up to 92.2 µM;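 also: cells exposed to compounds for 24 h before reading; 0% = DMSO only and full effect = 92 µM tetraoctylammonium bromide; nearly all actives have a fitted effect of over 50% in size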
In short: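 CellTiter-Glo luminescence (cellular ATP) after 24 h compound exposure at 37 C in complete medium; 2500 cells/well, 5 h settling beforehand. Concentration-response fitted to standard Hill equation for AC50. Tetraoctylammonium bromide served as positive control.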

[16] = Cell Viability - LYMP2-025 (AID 976); conditions: LYMP2-025 lymphoblastoid cell viability; series mostly up to 92.2 µM;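 also: plate controls were DMSO only for no effect and tetraoctylammonium bromide control for full effect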
In short: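 Seed 2500 LYMP2-025 cells/well; 5 hr at 37 C; add compound; 24 hr at 37 C; add CellTiter-Glo; 30 min RT; read luminescence. AC50 from Hill-modelled concentration-response.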

[17] = Cell Viability - LYMP2-016 (AID 984); conditions: LYMP2-016 lymphoblastoid cell viability, qHTS; series mostly up to 92.2 µM;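 also: cells exposed to compound for 24 hours at 37 °C; % is scaled to controls: 0 for no effect and ±100 for the full control effect; nearly all actives have a fitted effect of over 55% in size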
In short: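 qHTS, 1536-well: 2500 LYMP2-016 cells/well, 5 hr 37 C, compound added, 24 hr 37 C, CellTiter-Glo 30 min RT, luminescence. Tetraoctylammonium bromide positive control. AC50 via Hill fit.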

[18] = Cell Viability - LYMP2-026 (AID 989); conditions: LYMP2-026 lymphoblastoid cell viability, qHTS; series mostly up to 92.2 µM; also: % is scaled to controls: 0 for no effect and ±100 for the full control effect; nearly all actives have a fitted effect of over 50% in size
In short: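 Luminescent ATP signal (CellTiter-Glo, 30 min room temperature) measures viable lymphoblastoid cells after 24 hr compound treatment at 37 C. Decreased ATP reflects acute toxicity; AC50 values come from Hill-equation modeling.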

[19] = qHTS Assay for Identification of Small Molecule Inducers of Hypoxia Response (AID 2120; active = well fitted curve in the direction sought with a large enough effect in the signal ratio, with a control signal flat, not every such curve was filed as active; the % refers to the signal ratio; also: 0% is about no effect); conditions: hypoxia response reporter cells, beta-lactamase ratio readout; series mostly up to 104 µM
In short: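 ME-180 HRE-bla cells plated in Opti-MEM/0.5% dialyzed FBS, rested 4-5 h, then dosed with compound titrations by pin tool. After 17 h at 37 degrees C, CCF4 dye loaded 2.5 h at RT; 460/530 nm ratio gave %Activity and AC50.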

[20] = molecular target: Peroxisome proliferator-activated receptor alpha (Homo sapiens) (UniProt Q07869); assay: qHTS assay for small molecule agonists of the peroxisome proliferator-activated receptor alpha (PPARalpha) signaling pathway (AID 651778); conditions: PathHunter PPARalpha complementation, chemiluminescence, 6 h; stronger effect = higher value; also: % of control where 0% means no effect
In short: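 Enzyme-fragment complementation assay in which ligand-bound PPARalpha translocates and forms an active enzyme that generates chemiluminescence. Cells were plated overnight, exposed to compound for 6 hr at 37 C, and then given detection reagent for 60 min at room temperature.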

Peroxisome proliferator-activated receptor alpha (Homo sapiens), sequence (Q07869 whole entry, looked up, the tested form may be a part): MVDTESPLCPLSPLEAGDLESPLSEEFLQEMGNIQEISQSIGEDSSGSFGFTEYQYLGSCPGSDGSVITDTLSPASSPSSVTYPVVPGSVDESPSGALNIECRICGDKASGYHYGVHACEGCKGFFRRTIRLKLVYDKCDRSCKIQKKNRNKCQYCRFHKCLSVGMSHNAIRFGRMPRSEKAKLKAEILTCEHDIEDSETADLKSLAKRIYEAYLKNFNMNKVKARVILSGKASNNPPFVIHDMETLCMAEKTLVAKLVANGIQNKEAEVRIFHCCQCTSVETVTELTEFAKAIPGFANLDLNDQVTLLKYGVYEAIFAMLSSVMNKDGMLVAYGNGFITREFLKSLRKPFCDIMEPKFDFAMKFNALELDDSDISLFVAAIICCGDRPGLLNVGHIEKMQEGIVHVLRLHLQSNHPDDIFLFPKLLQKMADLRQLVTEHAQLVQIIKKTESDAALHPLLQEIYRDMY

O=[N+]([O-])c1cccc2c([N+](=O)[O-])cccc12
inactive: Potency [1] > 92 µM | Potency [2] | outcome [3] | outcome [4] | outcome [5] | outcome [6] | Potency [7] | caspase-3 activation [8] -0.427% | outcome [9] | outcome [10] | outcome [11] | Potency [12] | outcome [13] | outcome [14] | Potency [15] | Potency [16] | Potency [17] | Potency [18] | Potency [19] | max response [20] -0.14%

O=[N+]([O-])c1cc(Cl)c(Cl)c(Cl)c1
inactive: Potency [1] > 92 µM | Potency [2] | outcome [3] | outcome [4] | outcome [5] | outcome [6] | Potency [7] | caspase-3 activation [8] 2.74% | outcome [9] | outcome [10] | outcome [11] | Potency [12] | outcome [13] | outcome [14] | Potency [15] | Potency [16] | Potency [17] | Potency [18] | Potency [19] | max response [20] -4.23%

ClC=CCl
inactive: Potency [1] > 92 µM | Potency [2] | outcome [3] | outcome [4] | outcome [5] | outcome [6] | Potency [7] | caspase-3 activation [8] -1.83% | outcome [9] | outcome [10] | outcome [11] | Potency [12] | outcome [13] | outcome [14] | Potency [15] | Potency [16] | Potency [17] | Potency [18] | Potency [19] | max response [20] -2.13%

CCOP(=S)(OCC)Oc1nc(Cl)c(Cl)cc1Cl
inactive: Potency [1] > 92 µM | Potency [2] | outcome [3] | outcome [4] | outcome [5] | outcome [6] | Potency [7] | caspase-3 activation [8] 2.26% | outcome [9] | outcome [10] | outcome [11] | Potency [12] | outcome [13] | outcome [14] | Potency [15] | Potency [16] | Potency [17] | Potency [18] | Potency [19] | max response [20] 0.508% [middle of 4 runs]

O=C(O)C(Br)Br
inactive: Potency [1] > 92 µM | Potency [2] | outcome [3] | outcome [4] | outcome [5] | outcome [6] | Potency [7] | caspase-3 activation [8] -1.18% | outcome [9] | outcome [10] | outcome [11] | Potency [12] | outcome [13] | outcome [14] | Potency [15] | Potency [16] | Potency [17] | Potency [18] | Potency [19] | max response [20] 14.7%

CC(C)(C)OOC(=O)c1ccccc1
inactive: Potency [1] > 92 µM | Potency [2] | outcome [3] | outcome [4] | outcome [5] | outcome [6] | Potency [7] | caspase-3 activation [8] -1.73% | outcome [9] | outcome [10] | outcome [11] | Potency [12] | outcome [13] | outcome [14] | Potency [15] | Potency [16] | Potency [17] | Potency [18] | Potency [19] | max response [20] -5.26% and -0.274%

N#CC(Br)Br
inactive: Potency [1] > 92 µM | Potency [2] | outcome [3] | outcome [4] | outcome [5] | outcome [6] | Potency [7] | caspase-3 activation [8] 5.88% | outcome [9] | outcome [10] | outcome [11] | Potency [12] | outcome [13] | outcome [14] | Potency [15] | Potency [16] | Potency [17] | Potency [18] | Potency [19] | max response [20] -1.13%

Cl/C=C\Cl
inactive: Potency [1] > 92 µM | Potency [2] | outcome [3] | outcome [4] | outcome [5] | outcome [6] | Potency [7] | caspase-3 activation [8] 0.708% | outcome [9] | outcome [10] | outcome [11] | Potency [12] | outcome [13] | outcome [14] | Potency [15] | Potency [16] | Potency [17] | Potency [18] | Potency [19] | max response [20] -0.887%
